Screens deposited in PubChem BioAssay by National Center for Advancing Translational Sciences (NCATS).
Sampled rows, rich in hits. Any-hit rate of the full collection: about 11%.
HTT cytoprotect: qHTS Multiplex Assay to Identify Dual Action Probes in a Cell Model of Huntington: Cytoprotection (ATP) | PC12 HTT-Q103 induced, cytoprotection, ATP luminescence, 40 h | Potency, µM (highest dose often 56.4 µM), without a hit: cytoprotection (ATP increase), hits mostly activators | 0.14% of 230,000 active; note: potency is the fitted concentration of half-maximal effect; % of control where 0% means no effect; nearly all actives have a fitted effect of over 45% in size
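Quantitative HTS on tebufenozide-induced (100 nM) PC12 cells expressing HTTQ103 exon 1–GFP; compounds tested as a concentration series; survival measured via cellular ATP.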
CBFb RUNX1 block: qHTS Assay for Compounds Blocking the Interaction Between CBF-beta and RUNX1 for the Treatment of Acute Myeloid Leukemia; Runt-related transcription factor 1 (Homo sapiens) + Core-binding factor subunit beta …; AlphaScreen CBFb-His/RUNX1-biotin binding, biochemical; Potency, µM (doses to about 59.8 µM), without a hit: at the top dose activity, negative = inhibition, hits mostly inhibitors; 230,000 tested, under 10 active; note: % of control where 0% means no effect
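Inhibition was taken as any reduction in AlphaScreen signal from the CBF-beta–RUNX1 pair (His and biotin tags, 30 nM each), measured after compound (15 min) and bead (90 min) incubations at room temperature.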
PNC assembly inh: High Content Assay for Compounds that inhibit the Assembly of the Perinucleolar Compartment. PC3M PTB-GFP, PNC prevalence imaging, 16 h; active compounds read low. 3.1% of 140,000 active. activity change (PNC), negative = inhibition, % at 10 µM;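 active = readout at or below -70, meaning at least 70% loss of cells showing the perinucleolar compartment, a nuclear body marking cancer cells; inconclusive = readout between -30 and a set limit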;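 note: plate controls were DMSO wells for no effect and camptothecin positive control wells for full effect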
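Compounds are pinned in duplicate onto adhered PC3M cells stably expressing GFP-tagged PTB and incubated 16 h at 37 C. Cells are then fixed, nuclei stained with Hoechst, and PNC-positive cells counted.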
HPGD inh: qHTS Assay for Inhibitors of HPGD (15-Hydroxyprostaglandin Dehydrogenase). 15-hydroxyprostaglandin dehydrogenase [NAD(+)] (Homo sapiens), P15428. purified HPGD, NADH fluorescence kinetic, PGE2 substrate. Potency, µM, for inactives: top-dose activity change, negative = inhibition, hits mostly inhibitors. 4.3% of 150,000 active. AID 894, 2007; active = well fitted inhibition curve with a large enough effect, not every such curve was filed as active; inconclusive = small, poorly fitted or top-dose-only effect, or another doubt; inactive = no such curve, though single readings can be large or run the other way; note: potency is the fitted concentration of half-maximal effect; % is set by controls: 0 for no effect and ±100 for the full control effect
Target sequence (P15428 whole entry, looked up): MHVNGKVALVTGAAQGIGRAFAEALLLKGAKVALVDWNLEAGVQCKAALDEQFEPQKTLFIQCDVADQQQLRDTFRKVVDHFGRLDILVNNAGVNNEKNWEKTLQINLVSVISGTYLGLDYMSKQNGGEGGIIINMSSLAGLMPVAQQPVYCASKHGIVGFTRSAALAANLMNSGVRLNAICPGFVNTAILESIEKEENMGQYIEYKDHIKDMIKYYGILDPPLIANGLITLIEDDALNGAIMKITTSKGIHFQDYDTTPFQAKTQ
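20 nM HPGD preincubated 15 min at room temperature with compound in 50 mM Tris-HCl pH 8, 0.01% Tween 20. Started with 1 mM NAD+ and 30 uM prostaglandin E2; NADH fluorescence (360/450 nm) read 5 times over 30-s intervals, last minus first.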
HTT aggregate: qHTS Multiplex Assay to Identify Dual Action Probes in a Cell Model of Huntington: Aggregate Formation (GFP); PC12 HttQ103-GFP aggregates, Acumen cytometry, 40 h; Potency, µM (titrated, usually from 46.1 µM), for inactives: at the highest dose activity change, negative = inhibition, usual class: inhibitors; 1.1% of 220,000 active; note: potency is the fitted concentration of half-maximal effect; % is set by controls: 0 for no effect and ±100 for the full control effect; nearly all actives have a fitted effect of over 60% in size
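Quantitative HTS on tebufenozide-induced (100 nM) PC12 cells stably expressing polyQ103 Huntingtin exon 1–GFP. Reduction of bright GFP aggregates, detected by laser scanning cytometry after lysis, identified actives across the titration.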
ALDH1A1 block: qHTS Assay for Inhibitors of Aldehyde Dehydrogenase 1 (ALDH1A1); Aldehyde dehydrogenase 1A1 (Homo sapiens), P00352; Purified ALDH1A1, NADH fluorescence, propionaldehyde substrate; Potency, µM (series often up to 75.3 µM), for the others: at the top dose activity, negative = inhibition, hits mostly inhibitors; 7.3% of 220,000 active; AID 1030, 2008; active = well fitted inhibition curve with a large enough effect, not every such curve was filed as active; inconclusive = small, poorly fitted or top-dose-only effect, or another doubt; inactive = no such curve, though single readings can be large or run the other way;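 note: potency is the fitted concentration of half-maximal effect; plate controls were no enzyme wells and a reference inhibitor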
Target sequence (P00352 whole entry, looked up): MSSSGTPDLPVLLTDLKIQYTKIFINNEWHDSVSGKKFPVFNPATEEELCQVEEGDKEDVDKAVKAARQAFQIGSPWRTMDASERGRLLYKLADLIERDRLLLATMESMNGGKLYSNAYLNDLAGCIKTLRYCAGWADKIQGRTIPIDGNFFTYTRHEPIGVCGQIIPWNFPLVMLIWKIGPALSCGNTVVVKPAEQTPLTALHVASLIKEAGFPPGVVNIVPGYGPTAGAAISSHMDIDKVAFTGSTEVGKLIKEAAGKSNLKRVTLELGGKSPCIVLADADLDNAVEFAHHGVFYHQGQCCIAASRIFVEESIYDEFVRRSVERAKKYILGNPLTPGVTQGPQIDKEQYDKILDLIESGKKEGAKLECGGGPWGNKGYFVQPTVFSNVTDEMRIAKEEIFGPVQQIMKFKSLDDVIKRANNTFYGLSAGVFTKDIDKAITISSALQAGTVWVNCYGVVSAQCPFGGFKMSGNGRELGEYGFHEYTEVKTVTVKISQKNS
HPGD inh conf: Confirmation qHTS Assay for Inhibitors of HPGD (15-Hydroxyprostaglandin Dehydrogenase); shares compounds with HPGD inh; recombinant HPGD, NADH fluorescence, PGE2 substrate; Potency, µM (top dose mostly 57.1 µM), inactives show at the highest dose activity change, negative = inhibition, actives largely listed as inhibitors; 90% of 90 active; AID 2429, 2010; calls by dose curve
* = called active by the depositor; ? = inconclusive; . = no result shown; [ ] = dose if it differs, or a comment. Unless noted, calls come from the whole dose curve; as a rule, active = well fitted curve in the direction sought with a large enough effect; inconclusive = small, poorly fitted or top-dose-only effect, or another doubt; inactive = no such curve, though single readings can be large; an effect the other way counts as inactive or inconclusive.

SMILES	HTT cytoprotect	CBFb RUNX1 block	PNC assembly inh	HPGD inh	HTT aggregate	ALDH1A1 block	HPGD inh conf
COC(=O)[C@@]1(Cc2ccc(F)cc2)[C@H]2c3cc(C(=O)N(C)C)n(Cc4cc(F)c(F)c(F)c4)c3C[C@H]2CN1C(=O)c1ccccc1	2%	16%	.	-4%	.	12%	.
CCC(Cc1c(I)cc(I)c(O)c1I)C(=O)O (centres undefined)	?	.	.	.	1%	.	.
Cc1cc(-c2nnc3n2CCCCC3)c(C)n1-c1ccccc1	0%	-11%	?	0.16µM*	?	?	0.089µM*
CCCN(CCC)S(=O)(=O)c1ccc(C(=O)Nc2nc(-c3ccccc3)c(C(=O)OCC)s2)cc1	23%[10 µM]	2%	-28	.	?	6%	.
COc1ccc(OCCOc2ccc(C)nc2[N+](=O)[O-])cc1	18%[10 µM]	-13%	-11	-24%	-4%	4%	.
Cc1cccc(-n2cnc3cc(C(=O)N4CCCCC4)ccc32)c1	-29%[0.074 µM]	3%	-26	0.071µM*	7%	4µM*	0.056µM*
CN(C)C(=O)c1ccc(-c2nc(NCc3ccccc3)c3ccccc3n2)cc1	-26%	.	.	?	.	2%	14µM*
O=[N+]([O-])c1c(Nc2ccccc2)ccc2nonc12	19%[10 µM]	11%	34	-12%	8%	-3%	.
CCCCCn1c(SCc2cccc(C)c2)nc2c1c(=O)[nH]c(=O)n2C	-1%[10 µM]	-2%	.	.	7%[9.22 µM]	.	.
CCN1C(=S)SC(=O)C1=C1C=C(C)N(CCOC)C(C)=C1	-34%	-12%	-1	-27%	-10%	6.3µM*	.
CNS(=O)(=O)c1cccc(C(=O)OCC(=O)c2cc(C)n(-c3ccc4c(c3)OCO4)c2C)c1	-7%	-17%	20	-25%	-12%[9.22 µM]	?	.
CC1=CCC2C(=O)N(c3ccc(C(=O)N4CCCCCC4)cc3)C(=O)C2C1 (centres undefined)	-13%[10 µM]	0%	26	1.4µM*	3%	?	0.79µM*
CC(=O)N1CCN(CC(=O)Nc2cc(S(=O)(=O)N3CCOCC3)ccc2C)CC1	-14%	8%	.	.	-3%	-7%	.
O=C(c1ccc(N2C(=O)C3CC=C(Cl)CC3C2=O)cc1)N1CCCCC1 (centres undefined)	-9%	2%	-25	0.5µM*	7%	18µM*	0.25µM*
O=C(O)c1ccc(/C=N\N=C2c3ccccc3-c3ccccc32)cc1	-8%[10 µM]	.	.	-1%	.	-3%[13.5 µM]	.
O=C(NNS(=O)(=O)c1ccc(Br)cc1)C1CCCCC1	-16%	-4%	.	.	4%	-1%	.
O=C(CCc1nc(-c2ccccc2)no1)NCCc1ccccc1	9%	3%	37	-24%	-6%	6%	.
COCCNC(=O)c1cc2oc3ccccc3c2n1C	-17%	-4%	4	1.4µM*	4%	?	1.6µM*
Cc1c(C(=O)OCC2CCCO2)[nH]c2c1C(=O)CC(c1ccco1)C2 (centres undefined)	-17%[0.074 µM]	.	39	?	11%	7.1µM*	.
CN(C)c1ccc(C(CC(=O)O)NC(=O)c2ccc(Cl)cc2)cc1 (centres undefined)	2%	-5%	-2	-11%	-5%	18µM*	.
CCNc1ncc2nc(-c3ccc(F)cc3)c(=O)n(C)c2n1	-42%	.	.	.	.	?	.
COCCNC(=O)c1nc2c(nnn2Cc2cc(C)ccc2C)c(=O)[nH]1	13%[1.9 µM]	4%	?	0.2µM*	-2%	?	0.71µM*
O=c1[nH]c(SCc2ccccc2Cl)nc2c1CCC2	-3%	-1%	-101*	1µM*	-20%	-4%	2.2µM*
Cc1cc(C)cc(Oc2ccccc2C=O)c1	-1%[10 µM]	16%	-18	-4%	-2%	-1%	.
OC[C@H](CCc1c[nH]c2ccccc12)c1c[nH]c2ccccc12	13%[10 µM]	.	.	-29%	.	?	.
SMILES	HTT cytoprotect	CBFb RUNX1 block	PNC assembly inh	HPGD inh	HTT aggregate	ALDH1A1 block	HPGD inh conf
O=C(c1ccc2c(=O)n(Cc3ccc4c(c3)OCO4)c(=S)[nH]c2c1)N1CCCCC1	-8%	-3%	?	0.4µM*	6%	2%	?
CN(C)C(=O)c1ccc(-c2nc(N(C)C)c3ccccc3n2)cc1	-23%	.	.	0.32µM*	.	?	2.5µM*
COc1ccc(N2CCN(C(=O)c3ccc(CSc4ccccc4)cc3)CC2)cc1	-4%[0.074 µM]	3%	18	-12%	-3%	0%	-20%
Cc1ccc(C)c(Cn2nnc3c(=O)[nH]c(C(=O)NCC4CCCO4)nc32)c1 (centres undefined)	9%[10 µM]	-2%	-3	1.3µM*	-5%	-11%	0.4µM*
O=c1[nH]c2ccc(S(=O)(=O)Nc3ccc(-c4nnc5n4CCCCC5)cc3)cc2o1	-13%[10 µM]	2%	?	0.2µM*	15%	-4%	0.13µM*
COc1cc(-c2nc(=S)[nH][nH]2)cc(OC)c1OC	-17%[10 µM]	-3%	.	.	-12%[9.22 µM]	?	.
Cc1ccc(NC(=O)CCN2CCN(C/C=C/c3ccccc3)CC2)cc1	10%	-6%	26	-1%	15%	5%	.
O=C(c1ccc(N2C(=O)C3CCCCC3C2=O)cc1)N1CCCCC1 (centres undefined)	32%[10 µM]	6%	15	1µM*	8%	?	0.56µM*
CCOC(=O)c1sc(NC(=O)CSc2n[nH]c(-c3ccccc3)n2)c(C#N)c1C	1%[10 µM]	11%	21	1µM*	20µM*	2.8µM*	1.1µM*
Cc1cccc2cc(C#N)c(NCCCNS(=O)(=O)c3ccc(Cl)cc3)nc12	17%[10 µM]	?	.	.	18%[9.22 µM]	.	.
CC(C)CC1=NN(C(=O)c2ccco2)C(O)(C(F)(F)F)C1 (centres undefined)	6%[10 µM]	7%	.	.	-6%[9.22 µM]	-10%	.
C=CCC(C)(O)C#Cc1ccccc1 (centres undefined)	-3%	-1%	.	-11%	.	5%	.
COc1ccc2cc(C(=O)N3CCCCCC3)sc(=O)c2c1OC	-13%	5%	-2	0.13µM*	-13%	8.9µM*	0.25µM*
O=c1c2cc(NC(=S)NCCN3CCCCCC3)ccc2nc2n1CCCCC2	7%	-2%	.	.	2%	20µM*	.
